Measurements as given in PubChem BioAssay (NCATS).
Inconclusive results are not listed. A number with no mark means an inactive call. The source made the active and inactive calls. The call rests on the fitted dose curve; in most records, active means well fitted cell-killing curve with a large enough effect; inconclusive means small, poorly fitted or top-dose-only effect; inactive means flat fitted curve, though single readings scatter.

Experiment: Cell Viability - LYMP2-023 (AID 975); further: nearly all actives have a fitted effect of over 55% in size
Conditions: LYMP2-023 lymphoblastoid cell viability; series mostly up to 92.2 µM; activity change, negative = cytotoxicity: at the top concentration
Source text: NIH Chemical Genomics Center [NCGC]
NIH Molecular Libraries Screening Centers Network [MLSCN]
National Institutes of Environmental Health Sciences [NIEHS]
National Toxicology Program [NTP]
We have developed a 1536-well cell-based assay for quantitative high throughput screening (qHTS) against a number of cell lines to determine in vitro cytotoxicity of small molecules. This particular assay uses a human lymphoblastoid cell line (LYMP2-023) purchased from Coriell Institute for Medical Research.
NCGC Assay Protocol Summary:
The CellTiter-Glo luminescent cell viability assay (Promega) is a homogeneous method to measure the number of viable cells in culture. The end point readout of this assay is based on quantitation of intracellular ATP, an indicator of metabolic activity, using the luciferase reaction. Luciferase catalyzes the oxidation of beetle Luciferin to oxyluciferin and light in the presence of ATP. The luminescent signal is proportional to amount of ATP present.
Using the CellTiter-Glo luminescent cell viability assay, the amount of cellular ATP was measured in the lymphoblastoid cell line with complete culture medium following compound treatment for 24 hours. The assay was performed in opaque white Kalypsys 1536-well plates. In the screen, tetraoctylammonium bromide was used as positive control. Library compounds were measured for their ability to cause acute toxicity in the cell line, as reflected by a decrease in intracellular ATP levels, in a concentration-dependent manner. […] AC50 values were determined from concentration-response data modeled with the standard Hill equation.
qHTS protocol for CellTiter Glo lymphoblastoid cellular assay
[Step] [Parameter] [Value] [Description]
1. Reagent; 5 uL; 2500 lymphoblastoid cells/well
2. Time; 5 hr; 37 C incubation
4. Controls; 23 nL; Tetraoctylammonium bromide 6.4pM to 92 uM
5. Time; 24 hr; 37 C incubation
6. Reagent; 5 uL; CellTiter Glo reagent
7. Time; 30 min; Room Temperature
8. Detection; Luminescence; Viewlux plate reader
Keywords: cell viability, cytotoxicity, lymphoblastoid cell line, luminescence, NTPHTS, NTPHTS_NCGC, NIEHS, DSSTox, MLSMR, MLSCN, NIH Roadmap, qHTS, NCGC

First: c1ccc2c(c1)[nH]c1ccccc12
Second: O=C1c2ccccc2C(=O)C1c1ccc2ccccc2n1
The “activity change, negative = cytotoxicity” value of the first is higher: -4.7% for the first, -15% for the second.

First: Cc1ccc([N+](=O)[O-])cc1N
Second: Cc1ccc([N+](=O)[O-])c(C)c1
The “activity change, negative = cytotoxicity” value of the first is lower: -0.91% for the first, -0.469% for the second.

First: COC(=O)c1ccc(C=O)cc1
Second: COC(=O)c1ccc(C)cc1
The “activity change, negative = cytotoxicity” value of the first is higher: 1.92% for the first, -0.114% for the second.

First: O=[N+]([O-])c1cccc(Cl)c1Cl
Second: Cc1cccc([N+](=O)[O-])c1C
The “activity change, negative = cytotoxicity” value of the first is lower: -5.99% for the first, -1.76% for the second.

First: C=C(C)C1CC=C(C)C(O)C1 (stereo not given)
Second: CC1=C2[C@H](/C=C(\C)C(=O)O)CC[C@@H](C)[C@H]2CC1
The “activity change, negative = cytotoxicity” value of the first is higher: 1.47% for the first, -1.7% for the second.

Going from `CC(C)=CCCC(C)CCO` (stereo not given) to `CC(=O)OC/C=C(\C)CCC=C(C)C`, the “activity change, negative = cytotoxicity” value rises from -1.32% to -0.611%.

Going from `COCC(=O)O` to `COC(=O)CCCCC(=O)OC`, the “activity change, negative = cytotoxicity” value falls from -2.95% to -7.34%.

First: COc1ccc2nc(N)sc2c1
Second: C/C=C\c1ccc(OC)cc1
The “activity change, negative = cytotoxicity” value of the first is higher: -1.42% for the first, -3.16% for the second.

Going from `CCCCCCCCCCCCCC(=O)O` to `CCCCCCCCCCCCCCC1CO1` (stereo not given), the “activity change, negative = cytotoxicity” value rises from -12% to -6.29%.

Compared with `Clc1cc(Cl)c(Cl)cc1Cl`, `Clc1cc(Cl)c(Cl)c(Cl)c1Cl` is lower in “activity change, negative = cytotoxicity” value: -2.7% for the first, -6.11% for the second.

First: CC12CCC(CC1=O)C2(C)C (stereo not given)
Second: CC1(C)CC(N=C=O)CC(C)(CN=C=O)C1 (stereo not given)
The “activity change, negative = cytotoxicity” value of the first is lower: -1.42% for the first, 1.73% for the second.

First: c1ccc2scnc2c1
Second: O=C(O)c1ccccc1
The “activity change, negative = cytotoxicity” value of the first is lower: 4.67% for the first, 6.7% for the second.

Going from `CCCCCCCCO` to `CN(C)CCCCCCN(C)C`, the “activity change, negative = cytotoxicity” value rises from -1.9% to 0.424%.

Going from `CCO[Si](CCCN)(OCC)OCC` to `CCO`, the “activity change, negative = cytotoxicity” value falls from -2.11% to -2.71%.

Compared with `ClCCCl`, `O[C@@H]([C@H](O)[C@@H](O)CBr)[C@@H](O)CBr` is higher in “activity change, negative = cytotoxicity” value: -3.15% for the first, -0.478% for the second.

Going from `O=C(O)c1ccccc1C(c1ccc(O)cc1)c1ccc(O)cc1` to `Nc1ccc(S(=O)(=O)O)cc1`, the “activity change, negative = cytotoxicity” value falls from 2.4% to -5.37%.

Compared with `O=C(O)CC(C(=O)O)C(CC(=O)O)C(=O)O` (stereo not given), `Cc1c(N=C=O)cccc1N=C=O` is lower in “activity change, negative = cytotoxicity” value: 2.19% for the first, -1.71% for the second.

In the case of `C1OCOCO1`, the “activity change, negative = cytotoxicity” value was 2.03%.

With `CCCCC(CC)CN` (stereo not given) the Potency was “inactive”.
With `c1ccccc1` the Potency was “inactive”.
For `CCC(O)OC(O)CC` (stereo not given), the Potency was “inactive”.
For `O=NO`, the Potency was “inactive”.
With `CCCCOCCO` the Potency was “inactive”.
